The entries come from a sample that favours hits as a whole.
HT1080NT lethal: kills 2HG-producing HT-1080-NT fibrosarcoma cells; 360,000 tested, 1.6% active; Potency, µM (series often up to 46.1 µM), for inactives: at the top dose activity, negative = less viability, actives largely listed as cytotoxic; HT-1080-NT fibrosarcoma viability, CellTiter-Glo ATP luminescence, 48 h;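 also: NT is the 2HG producing partner of a matched IDH1 knockdown line; potency is read from the fitted curve at half-maximal effect; 0% = DMSO-treated cells and -100% = media-only wells without cells; nearly all actives have a fitted effect of over 55% in size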
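Fibrosarcoma NT cells, 750 per well in 5% FBS RPMI, were exposed to compound for 48 hours. Viability: CellTiter-Glo luminescence.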
HT1080 IDH1KD tx: toxicity to HT-1080 IDH1 knockdown cells (counter line); HT-1080 IDH1 knockdown viability, ATP luminescence, 48 h; Potency, µM (series often up to 46.1 µM), for inactives: top-dose activity, negative = toxicity, actives largely listed as cytotoxic; 360,000 tested, 2% active; AID 686971;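 also: potency is read from the fitted curve at half-maximal effect; 0% = DMSO wells and -100% = cell-free medium wells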
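IDH1KD HT-1080 cells, 750/well, RPMI + 5% FBS; compound pinned after 2 h settling; 48 h, 37 °C; CellTiter-Glo luminescence; % activity normalised to DMSO and no-cell wells; curves fitted, classed by r2 and efficacy.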
IL1B secr inh: inhibitors of inflammasome signaling (IL-1 beta secretion) | activity change, % at 57.5 µM | THP-1 LPS/ATP IL-1B secretion, AlphaLISA, 16 h; active compounds read low | 360,000 tested, 4.7% active; in the data active = activity change below about -50%; inconclusive = mostly about -30% to -49%
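Secreted IL-1B measured by AlphaLISA bead assay after 16 h compound exposure of THP-1 cells; compounds (final up to 57.5 uM) added 1 h before LPS (250 ng/mL) and ATP (1.25 mM) stimulation; lower signal means less secretion.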
DT40 TDP1 CPT: DT40-hTDP1 cell growth loss with CPT; chicken DT40 Tdp1-/-;hTDP1 cells + 20 nM CPT, ATP luminescence, 48 h; Potency, µM (titrated, usually from 46.2 µM), inactives show at the highest dose activity change, negative = growth inhibition, hits mostly inhibitors; 420,000 tested, 12% active; AID 686979; also: potency is read from the fitted curve at half-maximal effect; nearly all actives have a fitted effect of over 55% in size
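Cell growth measured by CellTiter-Glo luminescence after a minimum 48 h, 37 C compound exposure with 20 nM CPT in Tdp1-knockout DT40 cells stably expressing hTDP1, seeded 400/well; qHTS titration format.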
ALOX12 inh: ALOX12 (human) lipoxygenase inhibition. purified 12hLO, xylenol orange hydroperoxide absorbance. P18054. AID 1671190. 580,000 tested, 1.1% active. Potency, µM (top dose mostly 108 µM), without a hit: at the top dose activity change, negative = inhibition, actives largely listed as inhibitors; also: potency is read from the fitted curve at half-maximal effect
Target sequence (P18054 whole entry, looked up): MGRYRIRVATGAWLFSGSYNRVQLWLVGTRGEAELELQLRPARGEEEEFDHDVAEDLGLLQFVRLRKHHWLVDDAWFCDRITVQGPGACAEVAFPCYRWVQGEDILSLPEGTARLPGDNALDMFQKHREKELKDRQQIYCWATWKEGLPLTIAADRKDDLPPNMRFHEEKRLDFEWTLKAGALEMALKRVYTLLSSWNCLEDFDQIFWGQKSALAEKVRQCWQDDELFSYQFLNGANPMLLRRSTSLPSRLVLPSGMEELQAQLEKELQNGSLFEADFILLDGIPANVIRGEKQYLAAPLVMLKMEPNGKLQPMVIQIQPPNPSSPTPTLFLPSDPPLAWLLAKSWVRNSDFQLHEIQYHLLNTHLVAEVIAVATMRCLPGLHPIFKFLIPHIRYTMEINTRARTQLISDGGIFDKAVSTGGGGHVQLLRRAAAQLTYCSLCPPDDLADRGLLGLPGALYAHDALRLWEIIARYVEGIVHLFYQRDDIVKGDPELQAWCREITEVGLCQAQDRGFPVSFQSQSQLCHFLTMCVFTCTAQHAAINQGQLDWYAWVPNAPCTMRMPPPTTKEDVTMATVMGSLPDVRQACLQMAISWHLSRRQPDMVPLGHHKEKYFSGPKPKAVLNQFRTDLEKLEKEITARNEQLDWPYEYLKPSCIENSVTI
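Hydroperoxide product was detected by ferrous iron/xylenol orange as the 573 to 405 nm absorbance ratio. Arachidonic acid at 40 uM (final) was turned over for 30 min at room temperature by 150 nM human 12hLO, pH 7.0 Hepes buffer, after 15 min compound preincubation.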
TDP1 cell noCPT: qHTS for Inhibitors of human tyrosyl-DNA phosphodiesterase 1 (TDP1): qHTS in cells in absence of CPT; DT40 Tdp1-/- hTDP1 cells, no CPT, ATP luminescence, 48 h; Potency, µM (titrated, usually from 46.2 µM), for the others: top-dose activity change, negative = growth inhibition, actives largely listed as inhibitors; 420,000 tested, 15% active; AID 686978, 2013; also: potency is read from the fitted curve at half-maximal effect; nearly all actives have a fitted effect of over 55% in size
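Readout: luminescence from CellTiter-Glo after 30 min in the dark at RT. Cells: DT40 Tdp1-/- with stable hTDP1, 400/well. Exposure: compounds alone, ≥48 hr, 37 °C.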
* marks the source's active call; other numbers are inactive results; ? = inconclusive; . = no result shown; [ ] = another dose, or the depositor's remark. Unless noted, calls follow the shape of the dose curve; as a rule, active = well fitted curve in the direction sought with a large enough effect; inconclusive = small, poorly fitted or top-dose-only effect, or another doubt; inactive = no such curve, though single readings can be large; an effect the other way counts as inactive or inconclusive. Unless noted, % is scaled to controls: 0 for no effect and ±100 for the full control effect.

SMILES	HT1080NT lethal	HT1080 IDH1KD tx	IL1B secr inh	DT40 TDP1 CPT	ALOX12 inh	TDP1 cell noCPT
CCOc1ccc(S(=O)(=O)Nc2ccc(F)cc2)c(C)c1C	6%[9.24 µM]	10µM*	12	26µM*	?	21µM*
CCn1nnnc1SCC(=O)Nc1ccc2c(c1)OCCO2	15%	5%	11	5%	1%	-11%
CCOc1ncccc1C(=O)OCC(=O)c1cccs1	25%	5%	12	-26%	15%	-10%
CC(C)NC(=O)C1CCCN(c2ncnc3c2nc2n3CCCCC2)C1 (configuration not stated)	.	.	.	?	-19%	?
Cc1ccc(C(C)C)c(OCCN)c1	-7%	2%	-11	-29%	-4%	?
Cc1ccc(NC(=O)c2ccc(OCC3CCCO3)cc2)cc1Cl (configuration not stated)	-2%	-12%	14	?	6%	?
COc1cc2c(cc1NC(=O)CN1CCN(S(=O)(=O)c3ccccc3F)CC1)oc1ccccc12	-2%	-1%	37	15µM*	-2%	21µM*
NC(=O)c1ccsc1NC(=O)COC(=O)Cc1ccsc1	-1%	0%	14	?	12%	?
Cc1ccc(Cn2nnc3c(=O)[nH]c(C4CCCN(C(=O)Nc5ccc(F)cc5F)C4)nc32)cc1 (configuration not stated)	?	?	-10	?	?	-24%
CN1CCC(C(=O)N2CCC(n3c(=O)[nH]c4ccccc43)CC2)CC1	.	.	.	.	-10%	.
CN(C(=O)COC(=O)c1ccccc1Cc1ccccc1)c1c(N)n(Cc2ccccc2)c(=O)[nH]c1=O	-6%	-15%	-11	-5%	?	-15%
CO/N=C\c1cc(C(=O)c2ccc(Cl)cc2Cl)cn1C	-9%	-1%	-62*	-19%	-25%	?
Cc1cccc(C)c1OCC(O)CN1CCC(CN2C(=O)c3cccc4cccc(c34)C2=O)CC1 (configuration not stated)	1%	-10%	-17	12µM*	?	8.2µM*
COc1cc(C(=O)Nc2ccc3c(c2)ncn3C)cc(OC)c1OC	?	?	82	4.1µM*	-1%	2.9µM*
CN(C)CCNC(=O)c1ccc(Cn2c(=O)c3cccn3c3cccnc32)cc1	.	.	.	?	-23%	?
O=C(CSc1nc2nc[nH]c2c(=O)[nH]1)NCc1ccc(F)cc1	.	.	.	.	7%	.
CC1CCCC(C)N1C(=O)c1cc(-c2ccc3c(c2)OCO3)on1 (configuration not stated)	-1%	-26%	-8	?	-13%	26µM*
Cn1c(N/N=C2\CCCc3ccccc32)nc2c1c(=O)n(Cc1ccccc1)c(=O)n2C	4%	9%	23	23µM*	-14%	?
CCCc1[nH]n(-c2ccc(F)cc2)c(=O)c1C=Nc1cccc(F)c1	7.3µM*	15µM*	26	6.5µM*	15%	6.5µM*
COc1cc(-c2cc(O)c(-c3ccc4ccccc4n3)c(=O)[nH]2)cc(OC)c1OC	?	-26%	4	?	-21%	15µM*
